The structures appear in SMILES notation.
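Note: kd values determined as follow-up on hits from a single-replicate KINOMEscan panel screen.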

In the first assay the test system is TGFBR1.
As usually defined, the Kd is the equilibrium constant for the complex coming apart. Consider `Cl.c1ccc(-c2n[nH]cc2-c2ccnc(-c3ccc(CN4CCOCC4)cc3)c2)nc1` [GW776245], for which the Kd is 150 nM.
Turning to `Cc1ccc(-c2cc(-c3c[nH]nc3-c3ccccn3)ccn2)cc1` [GW684088], binding was characterised by a dissociation constant (Kd) of 260 nM.
Turning to `Cc1cccc(-c2nc(C)cc(Nc3ccncc3)n2)n1` [GSK257997], the Kd came to 200 nM.

For a further assay, the system named is TGFBR2.
Take `Cc1cccc(-c2nc(Nc3ccncc3)c3ccccc3n2)n1` [GW855857]: binding was characterised by a dissociation constant (Kd) of 290 nM.
Same read-out and setting: the value for `Cc1csc(-c2nc(Nc3ccncc3)c3ccccc3n2)n1` [GW869640] was 250 nM; that for `Cl.c1ccc(-c2n[nH]cc2-c2ccnc(-c3ccc(CN4CCOCC4)cc3)c2)nc1` [GW776245] was 210 nM.

The record behind these values is publication PMC5540273 (PLoS ONE, 2017).
